Results on 53 sequences are retold here after the supplement of paper PMC11417369.

± gives the standard deviation of the averaged measurements. In all, about 25,000 sequences were measured (“ln(normalized median fluorescence intensity)”: median about 8.6, highest 2% from about 10 on). This is one part of a sample in which the highest values are shown more often than they occur.

This test relates to PfAP2-EXP AP2 domain (GST-tagged). Nature of the test: gcPBM binding intensity (ln(normalized median fluorescence intensity)); higher = stronger DNA binding. An outline of the steps: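 GST-fused DNA-binding domains of P. falciparum, expressed in E. coli, were applied at about 25 μg on average for 1 h to an Agilent 4 × 180k array of primer-extended double-stranded 36-bp intergenic genomic probes and negative controls. Binding intensity is the highest Masliner-normalised natural-log median intensity across replicate spots of either probe orientation, measured with Alexa488 anti-GST antibody and a 488 nm scan.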
With “ATAATACGAATTTGTAGTACATTTATAATAACATGA [XGTACX_site2614]”, the “gcPBM binding intensity (ln)” value worked out at 8.37 ± 0.17. Consider “TCTTGTCTACCTTGTATTTAATATTTACATATATAA [TGCATGCA_negctrl_site320]”, for which the “gcPBM binding intensity (ln)” value was 8.95 ± 0.4. The value for “AAAAATTTATTTTTAGGTACACAATTGAATTATTTA [XGTACX_site7008]” was 8.16 ± 0.27; that for “GGTATACACAAGTATACACACATATAAATATAAATA [CACACA_site7511]” was 8.5 ± 0.45; that for “ATAATAAAAAAAAATGCACACATATATATATATATA [CACACA_site8766]” was 10.3 ± 0.34. The value for “CATATACACCAACACACACACACACCCACAAAAAAA [CACACA_site496]” was 8.53 ± 0.4. For “TTTTAAAGCATATCATATAAAGAACATGACATAGGA [CACACA_negctrl_site630]” the value was 8.61 ± 0.33; for “TTTAATAAATAAATAAATAAAATATATTAAAAACCA [CACACA_negctrl_site80]”, 8.38 ± 0.36; for “AAATATATATATATATGTACACACACACATATAAAT [XGTACX_site847]”, 8.5 ± 0.3.

For the sequence “ATGTAAATACATATATGTACACAAATATATATATAT [XGTACX_site3537]”, the “gcPBM binding intensity (ln)” value turned out to be 9.8 ± 0.35. With “TGTATAAGGTTTTTACGTTTTGAAGGATGTATTGTT [CACACA_negctrl_site1245]”, the “gcPBM binding intensity (ln)” value worked out at 8.59 ± 0.6. The value for “CAAGAAAAGAAACACACACACATATATATATATATA [CACACA_site3881]” was 10.1 ± 0.26; that for “AAAAAAAGAAATAATAAAAAATATATATATATATAT [GTGCAC_negctrl_site702]” was 10.1 ± 0.44; that for “ATAAAAAAAAATAGCACACATAAATATATTATATAT [CACACA_site767]” was 8.66 ± 0.35. The value for “AATAATATATTTAGGGGTACATAATAATATATTTTA [XGTACX_site8366]” was 8.81 ± 0.6; that for “CCCCCCCACGAACACACACACATACATACCACATAT [CACACA_site7149]” was 10.41 ± 0.028; that for “AAGTTGGAAAGGTTATGTACTTATTTTTTAAAATAA [XGTACX_site204]” was 8.27 ± 0.45. The value for “TTTTATTAATATTGCATGCACACTATATAATAATTG [CACACA_site1049]” was 10.02 ± 0.064.

For the sequence “ATACATGAATAAATATGTACACATATAAAAACATAT [XGTACX_site2740]”, the “gcPBM binding intensity (ln)” value is 8.68 ± 0.23.

As to “TTAAAACATATTTTGAATTAATATATTTTAATATTA [XGTACX_negctrl_site148]”, the “gcPBM binding intensity (ln)” value is 7.72 ± 0.39. For “ACATTTATTTTGAATGGTACACTATTATTATGAAAT [XGTACX_site4384]” the value was 8.36 ± 0.38; for “TATATATATATATATACACACACACCCATATATATA [CACACA_site8812]”, 10.3 ± 0.3. Regarding “GGAATATATATACATACACACATATATATATATATA [CACACA_site1666]”, the “gcPBM binding intensity (ln)” value came to 10.1 ± 0.33. For “ATAAATATAGGACACACACACATATTATATATATAT [CACACA_site5658]” the value was 9.65 ± 0.12; for “TTTTTTTTTTTTTTTTGTACGTAAAAAAATATATAC [XGTACX_site1290]”, 8.36 ± 0.22. For “TATAAAAAAAACGAAAAAAAAAAAAAAAATACAGGA [TGCATGCA_negctrl_site585]” the value was 8.54 ± 0.61; for “AATAAAATATAAACATTATATATATATATATATATA [GTGCAC_negctrl_site58]”, 10.3 ± 0.38; for “TATTTAAGAATATGAAGTACATATATTATTTAAAAA [XGTACX_site7897]”, 8.15 ± 0.29. Turning to “AAAAGCACAAAAAATACACACACAAAAAATAAAAAA [CACACA_site8545]”, the “gcPBM binding intensity (ln)” value was 8.5 ± 0.57.

As to “ATATATATATATATATGTACATATATATATTATATT [XGTACX_site6303]”, the “gcPBM binding intensity (ln)” value came to 10 ± 0.62. The value for “ATTATATATATAAAGTGTACAAAAAAAAAAAAAAAA [XGTACX_site3134]” was 8.46 ± 0.33. Take “TTATATTTATAAAGGTGTACCTTAAAATGATTTTAC [XGTACX_site3774]”: the “gcPBM binding intensity (ln)” value was determined as 8.19 ± 0.25. The value for “GCATCCCTTTTTATGTGTACATACAAAGGCAATTAC [XGTACX_site6977]” was 8.86 ± 0.33. For “TATATATTAGAAGATAGTACATATATATTTATTAAT [XGTACX_site1011]” the value was 8.53 ± 0.24; for “AGAATAATACAAAAATGTACATTAATAAAAAGATAG [XGTACX_site780]”, 8.99 ± 0.42; for “TTTTTTTATTATTCTTATATAAAAATTTTTTTTAAT [CACACA_negctrl_site159]”, 8.27 ± 0.45. For “AACACTTCTTATTTATGTACTTAATTCCCAACGGAA [XGTACX_site4818]” the value was 8.87 ± 0.46; for “TGTATTTTTAACATATGTACGAATAGCACGTGTTAT [XGTACX_site3640]”, 8.89 ± 0.44; for “TTTTTTTTGTGTATTTGTACATAATATATATATATA [XGTACX_site7092]”, 9.68 ± 0.19. On to “TATAATAAATCGAACTGTACATATATATATATATAT [XGTACX_site7097]”, for which the “gcPBM binding intensity (ln)” value was found to be 10.2 ± 0.33. The value for “AATATTTTACAATACACATGCAAATAATATTCTAAA [TGCATGCA_site618]” was 8.63 ± 0.39; that for “TTTTTGTTTTTGTTTTGTACTCATACATACTATCAT [XGTACX_site4210]” was 8.99 ± 0.44; that for “CTAACAACCAAACGCACACACACAAAAAAAAAAATA [CACACA_site400]” was 8.48 ± 0.42. For “ATATATATATATATATGTACATAGAGAAGTATCTTT [XGTACX_site4737]” the value was 10.4 ± 0.17.

In the case of “TATTACATTGTTGAATGTACTCATTTAAAATTTATA [XGTACX_site7987]”, the “gcPBM binding intensity (ln)” value is 8.34 ± 0.38. The value for “GTTTGGTGGTGTTTTGGTACGTACGGGGGGGTATGT [XGTACX_site1983]” was 10.6 ± 0.19; that for “TGTTATATGTTCAAATGTACAAATCATATACATGTT [XGTACX_site3192]” was 8.45 ± 0.38; that for “CCTTAATATTTTTGAAGTACATATTTATTTTACAAG [XGTACX_site3049]” was 8.31 ± 0.33.

In the case of “GAAGATTTATCTTGCACACGCAAAAAAAAAAAAAAA [CACACA_site154]”, the “gcPBM binding intensity (ln)” value worked out at 8.4 ± 0.27. For “ATATATATATATATATGTACATATATCTACATATAT [XGTACX_site7588]” the value was 10.2 ± 0.14; for “ATATTATCATTTTTTTTAATGGAAAAAAAAAAAAAA [CACACA_negctrl_site1298]”, 8.2 ± 0.61. For “AAATTCATATGAATTTGTACGGACATAAATATCTTC [XGTACX_site1838]” the value was 8.62 ± 0.33; for “CATATATACACATACACACACACACGGACACGCACA [CACACA_site6910]”, 8.87 ± 0.53.
